According to PubChem BioAssay (NCATS):
Records with an inconclusive call do not appear. Values without a mark were called inactive. Calls follow the shape of the dose curve; as a rule, active = well fitted inhibition curve with a large enough effect; inconclusive = small, poorly fitted or top-dose-only effect; inactive = no such curve, though single readings can be large or run the other way. *1 amine or outer side, *2 acyl side, *3 side chain or, on linkers, in order; H or OH if unused. Where a SMILES comes first, the peptide text is derived from it. [ ]: non-standard residue; d: D form. ξ: configuration not given here. X7 = O=C([C@@H](CC(O)CCl)O[*:1])[*:2]; aIle = CC[C@@H](C)[C@H](N)C(=O)O; ξLac(3-iPr) = CC(C)CC(O)C(=O)O; NMeV = CN[CH](C(=O)O)C(C)C; NMeA = CN[CH](C)C(=O)O; βAla = NCCC(=O)O

Tested on: Zika virus NS2B-NS3 protease (unlinked complex)
Assay: Primary screen GU Rhodamine qHTS for Zika virus inhibitors: Unlinked NS2B-NS3 protease assay (AID 1347159); also: nearly all actives have a fitted effect of over 60% in size
Details: Recombinant ZIKV NS2B-NS3 protease, Rhodamine110 substrate fluorescence; series mostly up to 107 µM; activity change, negative = inhibition: at the top concentration
Description: Avindra Nath, Ph.D., National Institute of Neurological Disorders and Stroke (NINDS), Bethesda, MD
Radhakrishnan Padmanabhan, Ph.D., Georgetown University (GU), Washington D.C.
Zika Virus causes congenital defects, including microcephaly and is associated with Guillain-Barre syndrome, eningoencephalitis and myelitis in infected adult. […] Using a target-based approach, we hope to establish a screening paradigm to uncover novel, cell-active NS2B-NS3 protease (Zika Virus) specific inhibitors from NCATS' collection of small molecules using qHTS.
Four assay panel was created to identify potential Zika Virus inhibitors. Namely, (1) GU unlinked NS2B-NS3 AMC tagged protease qHTS, (2) GU unlinked NS2B-NS3 Rhodamine tagged protease qHTS, (3) NINDS linked NS2B-NS3 AMC tagged protease qHTS, (4) NINDS linked NS2B-NS3 Rhodamine tagged protease qHTS. Active compounds were re-acquired and re-screened to confirm inhibition. Inhibitors were further screened against various confirmatory and counterscreens in dose response format.
Early Translation Branch (ETB)
National Center for Advancing Translational Sciences (NCATS), Rockville, MD
National Institute of Health (NIH), Bethesda, Maryland
Padmanabhan lab provided the NS2B hydrophilic domain and NS3 protease domain in a noncovalent complex used for the unlinked assay. Control compound aprotinin is obtained from Thermo Scientific (#78432; Waltham, Massachusetts). Rhodamine110 substrate ([N-Cbz]-Nle-Lys-Arg-Arg-Rhod110-Arg-Arg-Lys-Nle-[N-Cbz]) was purchased from either Genscript or Bachem.
1536-well Protease (Rhodamine110 Substrate) Assay:
Briefly, 3 microL of enzyme (25 nM final concentration), in assay buffer (10 mM Tris-HCl pH 8.0 with 0.01% Tween 20) were dispensed into a 1,536-well solid-bottom black plate (Greiner Bio One, Monroe, NC). Twenty-three nL of compounds (final concentration range 7.28 nM to 114 microM) or control Aprotinin (final concentration range 3.47 nM to 114 microM) were transferred via Wako Pin-tool (Wako Automation, Richmond, VA). Samples were incubated (room temperature, protected from light) for 15 minutes followed by a 1 microL Rhodamine110 substrate addition (1.5 microM final concentration). Plates were then immediately read on a ViewLux High-throughput CCD imager (PerkinElmer, Waltham, MA) equipped with FITC fluorescence optics (480(20) nm excitation, 540(25) nm emission), then incubated (room temperature, protected from light) for 15 minutes (~15% conversion). The change in fluorescence intensity over the 15-minute reaction period was normalized against no-inhibitor and no-enzyme controls and the resulting percent inhibition data were fitted to a 4-parameter Hill equation. Aprotinin was used as intraplate control.
% is scaled to controls: 0 for no effect and ±100 for the full control effect.

Structure (SMILES) | activity change, negative = inhibition
CC(=O)O[C@H]1CC[C@@]2(CI)C(=CC[C@@H]3[C@@H]2CC[C@]2(C)C(=O)CC[C@@H]32)C1 | 0%
COc1ccc2c(c1)c(CCN(C)C)cn2S(=O)(=O)c1ccccc1 | 134%
Cc1c(Cl)c(OCC(=O)N2CCN(C)CC2)nc2sc(C(=O)NC3CC3)c(N)c12 | 3.93%
CNC(=O)c1cc(C#N)cc(C)c1NC(=O)c1cc(Br)nn1-c1ncccc1Cl | 0%
C[C@]12CCC(=O)C=C1CC[C@@H]1[C@@H]2[C@@H](O)C[C@]2(C)C(=O)CC[C@@H]12 | 663%
C[C@H](Nc1ncnc2nc[nH]c12)c1nc2ccc(F)cc2c(=O)n1-c1ccccc1 | 15.3%
CC1=CC2/C=C(\C)CCC(O)C(O)/C=C/C(=O)C23C(=O)NC(CC(C)C)C3C1C (stereo not given) | -0.703% [at 57.1 µM]
O=C(NCCN1CCC2(CC1)C(=O)NCN2c1cccc(F)c1)c1ccc2ccccc2c1 | -31.8%
CCOC(=O)c1ccnc2cc(C(OCCN3CCCCC3)c3ccccc3Cl)sc12 (stereo not given) | -12.3%
Cc1[nH]c2ccc(Cl)cc2c1CCN(C)C | 40.2%
C[C@@H]1CN(Cc2ccc(F)cc2)CCN1C(=O)COc1ccc(Cl)cc1NC(N)=O | -0.539%
O=C1CN=C(c2cccc(Br)c2)c2oc3ccccc3c2N1 | -11.9%
NCCCCCNC1(c2ccccc2)CCCCC1 | 31.5%
C/C=C(\C)C(=O)OC1C2C3(C)CCC(OC4CC(OC)C(OC5OC(C)C(O)C(OC)C5O)C(C)O4)CC3CCC23OC32CCC(C(C)=O)C2(C)C1OC(=O)/C(C)=C/C (stereo not given) | -1.79% [at 32.5 µM]
CN(C(=O)C(c1ccccc1)c1ccccc1)[C@H](CN1CC[C@H](O)C1)c1ccccc1 | 1.71%
CN1C[C@@H]2CN(c3ccc(-c4ccccc4)nn3)C[C@@H]2C1 | 2.73%
CN(C(=O)CN1C(=O)COc2cc(Cl)c(Cl)cc21)[C@@H](CN1CCCC1)c1ccc(-c2cccc(C(N)=O)c2)cc1 | 59%
CC[C@H]1C2CC3[C@@H]4N(C)c5ccccc5[C@]45C[C@@H]([C@H]2[C@H]5O)N3[C@H]1O | 4.12%
CC[C@H]1C2CC3[C@@H]4N(C)c5ccccc5[C@]45C[C@@H]([C@H]2[C@H]5O)N3[C@@H]1O | 4%
Fc1cc(F)c2c(c1)C1C=CCC1C(c1cccnc1)N2 (stereo not given) | -8.1%

Structure (SMILES) | activity change, negative = inhibition
CN1CCc2cc3c(cc2C1C1OC(=O)c2c1ccc1c2OCO1)OCO3 (stereo not given) | 11%
CN1CN(c2ccccc2)C2(CCN(CCCC(=O)c3ccc(F)cc3)CC2)C1=O | -14.6%
CC[C@@H](C)[C@@H]1NC(=O)[C@@H]2CCCN2C(=O)[C@@H](CC(O)CCl)OC(=O)CCNC(=O)[C@H](C)N(C)C(=O)[C@H](C(C)C)N(C)C1=O (stereo not given in full) (cyclo([NMeA][βAla][X7]P[aIle][NMeV])) | 2.94% [at 32.5 µM]
COC1C(O)C(C)OC(OC2C(CO)O[C@@H](O[C@@H]3CC4CCC5C(CC[C@]6(C)[C@@H](C7=CC(=O)OC7)CC[C@]56O)[C@@]4(C)[C@H](OC(C)=O)C3)C(O)C2O)C1O (stereo not given in full) | 1.26% [at 32.5 µM]
CO[C@@H]1[C@H](O)[C@@H](O[C@@H]2C[C@H]3CC[C@@H]4C(CC[C@]5(C)[C@@H](C6=CC(=O)OC6)CC[C@]45O)[C@@]3(C)[C@H](O)C2)O[C@H](C)[C@@H]1O (stereo not given in full) | -21.8% [at 57.1 µM]
CC[C@H]1C[C@@H]2CC[C@@H](O2)[C@@H](C)C(=O)O[C@H](CC)C[C@H]2CC[C@H](O2)[C@H](C)C(=O)O[C@@H](C)C[C@@H]2CC[C@@H](O2)[C@@H](C)C(=O)O[C@H](CC)C[C@H]2CC[C@H](O2)[C@H](C)C(=O)O1 | -21.9% [at 32.5 µM]
COc1ccc(C23CCC(=O)C=C2N(C)CC3)cc1OC (stereo not given) | -4.87%
CCCN(CCC)CCc1ccc(OC)c(OCCc2ccccc2)c1 | 0%
C=C1[C@@H](C)[C@H]2[C@H](Cc3ccccc3)NC(=O)[C@]23[C@H](OC(C)=O)/C=C/[C@](C)(O)C(=O)[C@@H](C)C/C=C/[C@H]3[C@@H]1O | 10.9%
CC(=O)NCCCOc1ccc(C(=O)N2CCC(N3C(=O)CCc4ccccc43)CC2)cc1 | -2.82%
O=C1Nc2ccc3ncsc3c2/C1=C/c1cnc[nH]1 | 23.8%
C=C[C@H]1CN2CCC1C[C@H]2[C@H](O)c1ccnc2ccccc12 (stereo not given in full) | 0%
CC1=CC(=O)[C@@H](O)[C@]2(C)C3[C@@H](O)[C@@H]4OC(=O)[C@@H]([C@H]4C)[C@]3(C)C(=O)[C@H](O)[C@@H]12 (stereo not given in full) | 4.32%
COC[C@]12CN(C)C3C4[C@H](OC)[C@H]1C3(C(OC)C[C@H]2O)[C@H]1C[C@@]2(O)[C@H](OC(=O)c3ccccc3)[C@@H]1[C@]4(O)[C@@H](O)[C@@H]2OC (stereo not given in full) | 16.1%
CCC(C)C1NC(=O)C2CCCN2C(=O)C(CC(C)C)OC(=O)CCNC(=O)C(C)N(C)C(=O)C(C(C)C)N(C)C1=O (stereo not given) (cyclo([ξLac(3-iPr)]PI[NMeV][NMeA][βAla]); configuration not given here) | 0.604% [at 32.5 µM]
CC1=CC2OC3[C@H](O)C[C@@](C)([C@]34CO4)[C@@]2(CO)[C@H](O)C1=O (stereo not given in full) | 23%
C=C(C)C(=O)O[C@H]1[C@@H]2[C@H](C)C(=O)O[C@@H]2C[C@@H](C)[C@@H]2C=CC(=O)[C@]21C | 0.87%
COc1ccc2c3c4n(c2c1)[C@@H](C=C(C)C)OOC(C)(C)C[C@@H]4N1C(=O)[C@@H]2CCCN2C(=O)[C@]1(O)[C@H]3OCC=C(C)C | 1.48% [at 57.1 µM]
CC(=O)C1CCC2C3CCC4C[C@@H](O)CCC4(C)C3CCC12C (stereo not given in full) | 109%
C/C=C(\C)C(O)C(C)/C=C(C)/C=C/C/C(C)=C/Cc1nc(OC)c(OC)c(O[C@@H]2O[C@@H](C)[C@H](O)[C@@H](O)[C@H]2O)c1C (stereo not given in full) | -16.3% [at 57.1 µM]
